Unmarked numbers belong to inactive results. Unless noted, calls come from the whole dose curve; as a rule, active = well fitted curve in the direction sought with a large enough effect in the repeat runs; inconclusive = weak or mixed curves; inactive = no such curve, though single readings can be large; an effect the other way counts as inactive or inconclusive. Results filed as inconclusive are left out.
% is set by controls: 0 for no effect and ±100 for the full control effect.

A short description of the first test: qHTS assay to identify small molecule antagonists of the estrogen related receptor (ERR) signaling pathway from Tox21 library (AID 1224848). Note: nearly all actives have a fitted effect of over 50% in size. Conditions: ERR reporter cell line, luciferase antagonist mode, 18 h; series mostly up to 92.4 µM; activity, negative = inhibition: at the top concentration. In outline: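 Luciferase luminescence (ONE-Glo, 30 min room temperature) was the read-out. Cells of the NTP-supplied ERR line, 2,000 per well, were given 6 h at 37 C before compound addition in DMSO and 18 h exposure at 37 C.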
(qHTS replaces the single test concentration by a dilution series.)
As to `COC(C)(C)OC`, the “activity, negative = inhibition” value was 4.11%.
Still for that read-out and setting: the result for `O=C(O)CN1C(=O)c2cccc3cccc(c23)C1=O` reads 5.48% [at 42.5 µM]; that for `Cc1oc(=O)oc1COC(=O)[C@@H]1N2C(=O)[C@@H](NC(=O)[C@H](N)c3ccccc3)[C@H]2SC1(C)C`, 1.91% [at 42.5 µM]; that for `CNCc1ccc(NC(=O)c2c[nH]c3c2C(=O)CCC3)cc1`, -27.5%.
For the molecule `CN=C(N)NC(=O)Nc1c(C)cccc1C`, the “activity, negative = inhibition” value was -0.777% [at 42.5 µM].
Turning to `CC(=O)Oc1cccc(O)c1`, the “activity, negative = inhibition” value is 7.58% [at 42.5 µM].
`N[C@@H](Cc1cc(I)c(O)c(I)c1)C(=O)O`: the “activity, negative = inhibition” value was 4.56% [at 42.5 µM].
The same measure, in the same setting: the result for `CCC1CCC(CCC(=O)O)C1` (configuration not stated) reads -23%.
Consider `CC(C)CC(O)CC(C)C`, for which the “activity, negative = inhibition” value was 4%.
Consider `C=Cc1ccc(OC(C)=O)cc1`, for which the “activity, negative = inhibition” value was 20%.
The same measure, in the same setting: the result for `CC(C)c1ccc(C#N)cc1` reads -14%; that for `CCCCC(CC)COS(=O)(=O)O` (configuration not stated), 4.42%.
Still for that read-out and setting: the result for `Cc1ccc(Nc2c(F)cccc2Cl)c(CC(=O)O)c1` reads -21.8% [at 42.5 µM].
On the same count and under the same terms, the result for `CCCCCCCCCCCCCC(=O)OCC(O)CO` (configuration not stated) reads 3.76%; that for `O=C(O)c1ccc(O)cc1O`, -18.4%; that for `CCOC(=O)c1ccc(NC(=O)CN2CCCCC2)cc1`, 11.1% [at 42.5 µM].
As for `ClC1=C(Cl)C1(Cl)Cl`, the “activity, negative = inhibition” value is 10.2%.
Consider `CC(C)(C)CCCCCCOC(=O)c1ccccc1C(=O)OCCCCCCC(C)(C)C`, for which the “activity, negative = inhibition” value was -5.57%.
In the case of `CCNc1nc(N)nc(Cl)n1`, the “activity, negative = inhibition” value was 6.66%.
For `C1=CCC2CC=CC2C1` (configuration not stated), the “activity, negative = inhibition” value is 1.83%.
The same measure, in the same setting: then `O=C(NS(=O)(=O)/C=C/c1ccccc1)c1ccc(F)cc1Cl`, with 20.3%; and `COC1CCC=CO1` (configuration not stated), with 8.74%.

A further test in a line: qHTS assay to identify small molecule agonists of the estrogen related receptor (ERR) signaling pathway from Tox21 library (AID 1224849; calls by dose curve; note: nearly all actives have a fitted effect of over 15% in size). The note with it: ERR reporter cell line, ONE-Glo luciferase, 18 h; at 92.4 µM (top of the series) unless noted. In outline:
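Luminescent agonist read-out (One-Glo, 30-minute room-temperature incubation) following 18-hour compound treatment at 37 C of the ERR cell line, which had been plated 6 hours before dosing.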
For `COC(C)(C)OC`, the activity change, positive = activation was 2.58%.
As for `O=C(O)CN1C(=O)c2cccc3cccc(c23)C1=O`, the activity change, positive = activation was 3.18% [at 42.5 µM].
Same read-out and setting: then `Cc1oc(=O)oc1COC(=O)[C@@H]1N2C(=O)[C@@H](NC(=O)[C@H](N)c3ccccc3)[C@H]2SC1(C)C`, with 1.21% [at 42.5 µM].
Regarding `CNCc1ccc(NC(=O)c2c[nH]c3c2C(=O)CCC3)cc1`, the activity change, positive = activation is -17.3%.
Same read-out and setting: then `CN=C(N)NC(=O)Nc1c(C)cccc1C`, with -0.434% [at 42.5 µM]; and `CC(=O)Oc1cccc(O)c1`, with 5.58% [at 42.5 µM]; and `N[C@@H](Cc1cc(I)c(O)c(I)c1)C(=O)O`, with 2.55% [at 42.5 µM].
Same read-out and setting: then `CCC1CCC(CCC(=O)O)C1` (configuration not stated), with -14.4%.
The same measure, in the same setting: then `CC(C)CC(O)CC(C)C`, with 2.06%; and `C=Cc1ccc(OC(C)=O)cc1`, with 12.7%; and `CC(C)c1ccc(C#N)cc1`, with -9.84%.
For `SCCc1cnccn1`, the activity change, positive = activation was -18.7%.
The same measure, in the same setting: then `CCCCC(CC)COS(=O)(=O)O` (configuration not stated), with 3.39%.
The same measure, in the same setting: then `Cc1ccc(Nc2c(F)cccc2Cl)c(CC(=O)O)c1`, with -14.1% [at 42.5 µM].
Still for that read-out and setting: the result for `CCCCCCCCCCCCCC(=O)OCC(O)CO` (configuration not stated) reads 1.85%; that for `COc1ccc(/C=C/C(=O)c2ccc(OC)cc2OC)cc1`, -32.9% [at 42.5 µM]; that for `O=C(O)c1ccc(O)cc1O`, -9.45%.
As to `CCOC(=O)c1ccc(NC(=O)CN2CCCCC2)cc1`, the activity change, positive = activation is 5.71% [at 42.5 µM].
Same read-out and setting: then `ClC1=C(Cl)C1(Cl)Cl`, with 7.16%.
Consider `CC(C)(C)CCCCCCOC(=O)c1ccccc1C(=O)OCCCCCCC(C)(C)C`, for which the activity change, positive = activation was -3.55%.
Same read-out and setting: the result for `CCNc1nc(N)nc(Cl)n1` reads 3.57%; that for `C1=CCC2CC=CC2C1` (configuration not stated), 1.2%; that for `O=[N+]([O-])c1ccc2ncccc2c1`, -20.1%.
With `COC1CCC=CO1` (configuration not stated), the activity change, positive = activation was 5.99%.

The next test can be described thus: qHTS RealTime-Glo MT Cell Viability Assay in HepG2 cells - 24 hour (AID 1224867). Note: nearly all actives have a fitted effect of over 50% in size. Conditions: RealTime-Glo luminescence; series mostly up to 76.8 µM; activity change, negative = cytotoxicity: at the top concentration. In outline:
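HepG2 cells were seeded at 600 cells/well together with NanoLuc luciferase and a cell-permeant prosubstrate, preincubated 5 h at 37 C/5% CO2, then pin-dosed with compounds in DMSO. Nonlytic luminescence from viable cells was read at each time point.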
With `COC(C)(C)OC`, the “activity change, negative = cytotoxicity” value is 2.52%.
The same measure, in the same setting: then `CC(C)(C)C(O)/C=C/c1ccc2c(c1)OCO2` (configuration not stated), with 3.75% [at 35.3 µM].
Same read-out and setting: the result for `CCCCCCCCCCCCCOC(=O)CCSCCC(=O)OCCCCCCCCCCCCC` reads -1.37% [at 15.8 µM]; that for `O=C(O)CN1C(=O)c2cccc3cccc(c23)C1=O`, 0.892% [at 35.3 µM]; that for `CCCCCC`, -0.693%.
For the molecule `COC(OC)OC`, the “activity change, negative = cytotoxicity” value was 0.391%.
Same read-out and setting: the result for `CC1=C2[C@@H]([C@H](C)CC[C@H]2/C=C(\C)C(=O)O)[C@H](O)C1` reads 0.186%; that for `Cc1ccc(NC(=O)N(C)C)cc1NC(=O)N(C)C`, 0.96%; that for `CNC1CCCN(c2c(F)cc3c(=O)c(C(=O)O)cn(C4CC4)c3c2OC)C1` (configuration not stated), 0.929% [at 35.3 µM].
As for `COc1ccc(-n2nc(C(F)F)cc2-c2ccc(S(C)=O)cc2)cc1` (configuration not stated), the “activity change, negative = cytotoxicity” value was -6.35%.
The same measure, in the same setting: then `Cc1oc(=O)oc1COC(=O)[C@@H]1N2C(=O)[C@@H](NC(=O)[C@H](N)c3ccccc3)[C@H]2SC1(C)C`, with 2.08% [at 35.3 µM].
In the case of `CNCc1ccc(NC(=O)c2c[nH]c3c2C(=O)CCC3)cc1`, the “activity change, negative = cytotoxicity” value is -0.509%.
The same measure, in the same setting: then `NC(=O)c1ccccc1[N+](=O)[O-]`, with 1.69%; and `CN=C(N)NC(=O)Nc1c(C)cccc1C`, with 1.76% [at 35.3 µM]; and `CC(=O)Oc1cccc(O)c1`, with 2.83% [at 35.3 µM].
Same read-out and setting: then `N[C@@H](Cc1cc(I)c(O)c(I)c1)C(=O)O`, with -1.84% [at 35.3 µM].
Still for that read-out and setting: then `CCC1CCC(CCC(=O)O)C1` (configuration not stated), with 0.221%.
Take `CCOc1ncc(F)c(=O)[nH]1`: the “activity change, negative = cytotoxicity” value was 2.06% [at 35.3 µM].
As for `CC(C)CC(O)CC(C)C`, the “activity change, negative = cytotoxicity” value is 0.0897%.
The same measure, in the same setting: the result for `C=Cc1ccc(OC(C)=O)cc1` reads 0.789%.
Consider `CC(C)c1ccc(C#N)cc1`, for which the “activity change, negative = cytotoxicity” value is 1.29%.
Take `SCCc1cnccn1`: the “activity change, negative = cytotoxicity” value is 1.02%.
The same measure, in the same setting: the result for `CCCCCCC(O)CCCCCCCCCCC(=O)OC` (configuration not stated) reads -8.03%; that for `CCCCC(CC)COS(=O)(=O)O` (configuration not stated), 0.346%; that for `Nc1ccn([C@H]2CS[C@@H](CO)O2)c(=O)n1`, 0.0583%.
With `CCCCCCCCCCCCCC(=O)OCC(O)CO` (configuration not stated), the “activity change, negative = cytotoxicity” value was 0.145%.
On the same count and under the same terms, the result for `COc1ccc(/C=C/C(=O)c2ccc(OC)cc2OC)cc1` reads -15.8% [at 35.3 µM]; that for `O=C(O)c1ccc(O)cc1O`, 0.343%; that for `CCOC(=O)c1ccc(NC(=O)CN2CCCCC2)cc1`, 0.754% [at 35.3 µM].
On the same count and under the same terms, then `ClC1=C(Cl)C1(Cl)Cl`, with 1.57%; and `CC(C)(C)CCCCCCOC(=O)c1ccccc1C(=O)OCCCCCCC(C)(C)C`, with -3.96%.
On the same count and under the same terms, then `CCNc1nc(N)nc(Cl)n1`, with 1.41%; and `C1=CCC2CC=CC2C1` (configuration not stated), with 2.14%; and `O=C(NS(=O)(=O)/C=C/c1ccccc1)c1ccc(F)cc1Cl`, with -12.2%.
In the case of `CS(=O)(=O)c1ccc([C@@H](C[C@H]2CCC(=O)C2)C(=O)Nc2cnccn2)cc1Cl`, the “activity change, negative = cytotoxicity” value is 1%.
The same measure, in the same setting: the result for `COC1CCC=CO1` (configuration not stated) reads 1.82%.

Values taken from PubChem BioAssay (Tox21).
